Compound activity deposited in PubChem by National Center for Advancing Translational Sciences (NCATS).
D2 PAM-1: potentiates the human D2 dopamine receptor allosterically; P14416; DiscoveRx D2 beta-arrestin cells, luminescence, 90 min; 100% = 57 uM dopamine signal; potentiation, % (concentration not given with the values); 360,000 tested, 0.23% active; in the data active means potentiation above about 50%; inconclusive means mostly about 30% to 49%
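PathHunter beta-arrestin assay in DiscoveRx D2 cells. Compounds were added with an EC20 of dopamine (50 nM final) for 90 min at 37 deg C. Luminescence was read 1 h after detection reagent, with 57 uM dopamine as the EC100 control.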
D2 ag-1: human D2 receptor agonism in beta-arrestin assay. P14416. DiscoveRx PathHunter D2 beta-arrestin, luminescence, 90 min; 100% = 57 uM dopamine signal. activation, % (concentration not given with the values). 360,000 tested, 0.084% active. AID 624465; in the data active means activation above about 40%; inconclusive means between about 15% and that limit
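Agonist mode: compounds alone added to overnight-plated D2 PathHunter cells for 90 min at 37 C, with 57 uM final dopamine (EC100) defining full response. Beta-arrestin recruitment detected by chemiluminescent reagent, read after 1 h at ambient temperature.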
D2 ag-2: agonists of human D2 dopamine receptor; P14416; HEK293 T-REx D2 cells, calcium flux agonist mode; activation, % at 2 µM; 340,000 tested, 0.53% active;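 active means activation over 3 SD above normal in the single-dose calcium agonist read, cut at about 30% in these data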; further: 0% is about no effect
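Agonism scored from kinetic calcium signal (1 read/sec, 180 s) following compound pin transfer, after a 10 s baseline. Cells: HEK293 Trex line expressing inducible D2 receptor coupled to calcium, dye-loaded after overnight culture at 30 C.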
D2 PAM-2: positive allosteric modulators of human D2 dopamine receptor. P14416. HEK293 T-REx D2, calcium flux, EC20 dopamine potentiation. potentiation, % at 10 µM. 340,000 tested, 0.34% active. AID 485347;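 active means potentiation over 3 SD above the plate norm, cut at about 30% in these data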; further: 0% is about no effect
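Cells plated with tetracycline inducer and held overnight at 30 C; calcium dye loaded 30–90 min at room temperature; baseline taken, compound added and read 180 s; EC20 dopamine then added and read 180 s.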
D2 antagonist: D2 dopamine receptor (human) antagonism; P14416; HEK293 TREx D2 cells, calcium flux, dopamine EC80; inhibition, % at 10 µM; 340,000 tested, 2% active; AID 485344; in the data active means inhibition above about 30%; inactive means below that, where a call was filed; further: 0% is about no effect
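Calcium flux kinetic readout in an inducible HEK293 TREx D2 line plated overnight at 30 C. After 180 s compound exposure, an EC80 dopamine challenge follows with another 180 s kinetic read to detect antagonism.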
D3 ag: activates human D3 dopamine receptor beta-arrestin recruitment | shares compounds with D2 ag-2 | DiscoveRx D3 beta-arrestin cells, luminescence, 90 min | Potency, µM (titrated, usually from 76.9 µM), for inactives: at the top dose activation, usual class: activators | 2,300 tested, 4% active;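 further: potency means the concentration at half of the fitted maximal effect; 100% = dopamine control response; nearly all actives have a fitted effect of over 70% in size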
Target sequence (P35462 whole entry, looked up): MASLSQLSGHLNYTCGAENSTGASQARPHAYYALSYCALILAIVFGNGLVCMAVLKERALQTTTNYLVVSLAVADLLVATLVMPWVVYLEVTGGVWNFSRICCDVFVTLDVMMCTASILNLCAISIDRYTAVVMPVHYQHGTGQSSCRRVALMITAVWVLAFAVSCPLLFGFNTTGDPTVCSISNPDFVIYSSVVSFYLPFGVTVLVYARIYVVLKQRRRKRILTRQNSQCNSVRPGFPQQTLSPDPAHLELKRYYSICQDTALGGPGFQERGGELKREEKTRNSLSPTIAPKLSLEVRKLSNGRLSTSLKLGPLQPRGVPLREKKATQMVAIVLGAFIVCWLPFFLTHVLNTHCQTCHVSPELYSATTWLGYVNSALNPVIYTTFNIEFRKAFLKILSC
D2 ag-3: counter-screen for D3 agonists: human D2 dopamine receptor agonism; DiscoveRx PathHunter D2 beta-arrestin, luminescence, 90 min; response scale: percent relative to full dopamine signal; Potency, µM (highest dose often 76.9 µM), inactives show at the top dose activation, usual class: activators; 2,300 tested, 5.9% active; shares compounds with D2 ag-2; further: potency means the concentration at half of the fitted maximal effect; % of control where 0% means no effect; nearly all actives have a fitted effect of over 70% in size
Active calls of the source: *. Compounds with a hit are over-represented: about 2.4% of the library has one in this group of screens. Unless noted, the call rests on the fitted dose curve; in most records, active means well fitted activation curve with a large enough effect; inconclusive means small, poorly fitted or top-dose-only effect; inactive means flat fitted curve, though single readings scatter.

Screening Cc1nnc(NC(=O)CCC(=O)N2CCN(CCOc3cccc4ccccc34)CC2)s1 returned D2 PAM-1 -22, D2 ag-1 inconclusive, D2 ag-2 55*, D2 PAM-2 -24, D2 antagonist 52*, D3 ag inconclusive and D2 ag-3 inconclusive.
CCc1ccc(NC(=O)COC(=O)CCCC2=NS(=O)(=O)c3ccccc3N2)cc1 was read as D2 PAM-1 -6, D2 ag-1 2, D2 ag-2 -1, D2 PAM-2 10 and D2 antagonist -5.
`NC(=O)c1nsc(C(=O)N(c2ccccc2)C(C(=O)NCc2ccc(F)cc2)c2ccc(O)cc2)c1N` (configuration not stated) gave D2 PAM-1 23, D2 ag-1 4, D2 ag-2 6, D2 PAM-2 5, D2 antagonist 57*, D3 ag 2% and D2 ag-3 -1%.
Screening COc1ccc(CC(N)c2csc(Nc3cc(NCc4ccco4)ncn3)n2)cc1 (configuration not stated) returned D2 PAM-1 -14 and D2 ag-1 -5.
Cc1ccc(NC(=O)c2cc(S(=O)(=O)N3CCOCC3)ccc2Cl)cc1S(=O)(=O)N1CCOCC1 was read as D2 PAM-1 3 and D2 ag-1 -2.
COc1ccc(-n2c(C)cc(C)c(C(C)=O)c2=S)cc1 was read as D2 PAM-1 1, D2 ag-1 -1, D2 ag-2 54*, D2 PAM-2 -19, D2 antagonist 1, D3 ag -4% and D2 ag-3 -2%.
`N#Cc1c(-c2ccccc2)nc(-c2cccnc2)[nH]c1=O` gave D2 PAM-1 -7, D2 ag-1 -1, D2 ag-2 -2, D2 PAM-2 -6 and D2 antagonist 8.
Screening O=C(Nc1nccs1)c1nc[nH]c1C(=O)N1CCc2ccccc2C1 returned D2 PAM-1 -10, D2 ag-1 -7, D2 ag-2 0, D2 PAM-2 4 and D2 antagonist 2.
`CC(CCc1ccc(O)cc1)N1CCC(Oc2ccc(C(=O)N3CCCC3)cc2)CC1` (configuration not stated) gave D2 PAM-1 -12, D2 ag-1 13, D2 ag-2 60*, D2 PAM-2 -21, D2 antagonist 39*, D3 ag inconclusive and D2 ag-3 18%.
For CSCCC(NC(=O)c1ccccc1)C(=O)NCCCSc1ccccc1 (configuration not stated) the results were D2 PAM-1 -4, D2 ag-1 -2, D2 ag-2 0, D2 PAM-2 17, D2 antagonist -15, D3 ag -4% and D2 ag-3 -6%.
`O=C(Cn1c(-c2cccs2)cc2ccccc21)NCCCN1CCN(c2cccc(Cl)c2)CC1` gave D2 ag-2 27 and D2 PAM-2 -15.
COc1ccc(C)cc1NC(=S)N1CCN(c2ccccn2)CC1 was read as D2 PAM-1 0, D2 ag-1 -1, D2 ag-2 57*, D2 PAM-2 -23, D2 antagonist -3, D3 ag -4% and D2 ag-3 -1%.
For Cc1csc(NC(=O)c2cnc3ccccc3n2)n1 the results were D2 PAM-1 -2, D2 ag-1 -2, D2 ag-2 25, D2 PAM-2 19, D2 antagonist -17, D3 ag -16% and D2 ag-3 1%.
For O=C(CN1CCN(c2ccccn2)CC1)Nc1ccc(OC(F)(F)F)cc1 the results were D2 PAM-1 1, D2 ag-1 9, D2 ag-2 16, D2 PAM-2 -11 and D2 antagonist -24.
Cc1ccc2cc(C#N)c(SCC(=O)NCC3CCCO3)nc2c1 (configuration not stated) was read as D2 PAM-1 -33, D2 ag-1 -4, D2 ag-2 -1, D2 PAM-2 0 and D2 antagonist 6.
Cc1ccc(NC(=O)CCSc2nc(-c3ccco3)cc(C(F)(F)F)n2)cc1F was read as D2 ag-2 1 and D2 PAM-2 -4.
For O=C(O)C1CCCN1S(=O)(=O)c1cccc2nsnc12 (configuration not stated) the results were D2 PAM-1 -2, D2 ag-1 0, D2 ag-2 45*, D2 PAM-2 -12, D2 antagonist -6, D3 ag -10% and D2 ag-3 -2%.
`COc1cc(CN(C(=O)COc2ccc(Br)cc2)c2ccccn2)cc(OC)c1OC` gave D2 ag-2 0 and D2 PAM-2 12.
For O=C(CSc1cccc[n+]1[O-])NN(c1ccccc1)c1ccccc1 the results were D2 PAM-1 -4, D2 ag-1 0, D2 ag-2 0, D2 PAM-2 -3 and D2 antagonist 14.
For Cc1ccccc1/C=C/C1=NCCN1 the results were D2 PAM-1 -1, D2 ag-1 -7, D2 ag-2 0, D2 PAM-2 4 and D2 antagonist 11.
For COC(=O)C(C(=O)OC)C(CC(=O)c1ccc(Br)cc1)c1ccccc1 (configuration not stated) the results were D2 PAM-1 -20 and D2 ag-1 0.
Screening CCOC(=O)CC1=C(C(=O)OCC)C(c2cccnc2)C(C#N)=C(N)O1 (configuration not stated) returned D2 PAM-1 -4, D2 ag-1 -1, D2 ag-2 0, D2 PAM-2 2 and D2 antagonist -1.
For Cc1cccc(C(=O)NNC(=O)c2ccc(NS(=O)(=O)c3cccs3)cc2)c1C the results were D2 PAM-1 -2, D2 ag-1 2, D2 ag-2 0, D2 PAM-2 16, D2 antagonist 18, D3 ag 0% and D2 ag-3 -5%.
For Cc1cccc(C)c1NC(=O)Cn1c(=O)n(CCCS(=O)(=O)C2CCCCC2)c(=O)c2ccccc21 the results were D2 ag-2 0 and D2 PAM-2 5.
`CC(=O)Nc1cccc(C(=O)OC(C)C(=O)N2CCc3ccccc32)c1` (configuration not stated) gave D2 PAM-1 -14, D2 ag-1 -3, D2 ag-2 2, D2 PAM-2 4 and D2 antagonist 6.
`CCCN1CCc2c(sc(NC(=O)c3ccc(S(=O)(=O)N4CCN(C(=O)OCC)CC4)cc3)c2C(N)=O)C1` gave D2 PAM-1 -9, D2 ag-1 -3, D2 ag-2 47*, D2 PAM-2 -13, D2 antagonist -22, D3 ag -9% and D2 ag-3 -4%.
COc1ccc(/C=N/NC(=O)c2nnn(-c3nonc3N)c2-c2cccc(OC)c2)cc1 was read as D2 PAM-1 2, D2 ag-1 2, D2 ag-2 5, D2 PAM-2 22, D2 antagonist 34*, D3 ag 8% and D2 ag-3 -1%.
